This is an account of results in ChEMBL document CHEMBL1961873, “Compounds: GSK PKIS; Assays: Nanosyn kinase panel” (2012).

Assay [1] deals with High affinity nerve growth factor receptor (Homo sapiens) (UniProt P04629). The settings on record: at 1 µM.
Assay [2] deals with BDNF/NT-3 growth factors receptor (Homo sapiens) (UniProt Q16620). The settings on record: at 0.1 µM.
Assay [3] shares this target. Particulars: at 1 µM.
Assay [4] has as its target NT-3 growth factor receptor (Homo sapiens) (UniProt Q16288). Particulars: at 0.1 µM.
For assay [5] the target is unchanged. Particulars: at 1 µM.
The target in assay [6] is T1, Tyrosine-protein kinase TXK (Homo sapiens) (UniProt P42681).
T1 sequence (whole entry): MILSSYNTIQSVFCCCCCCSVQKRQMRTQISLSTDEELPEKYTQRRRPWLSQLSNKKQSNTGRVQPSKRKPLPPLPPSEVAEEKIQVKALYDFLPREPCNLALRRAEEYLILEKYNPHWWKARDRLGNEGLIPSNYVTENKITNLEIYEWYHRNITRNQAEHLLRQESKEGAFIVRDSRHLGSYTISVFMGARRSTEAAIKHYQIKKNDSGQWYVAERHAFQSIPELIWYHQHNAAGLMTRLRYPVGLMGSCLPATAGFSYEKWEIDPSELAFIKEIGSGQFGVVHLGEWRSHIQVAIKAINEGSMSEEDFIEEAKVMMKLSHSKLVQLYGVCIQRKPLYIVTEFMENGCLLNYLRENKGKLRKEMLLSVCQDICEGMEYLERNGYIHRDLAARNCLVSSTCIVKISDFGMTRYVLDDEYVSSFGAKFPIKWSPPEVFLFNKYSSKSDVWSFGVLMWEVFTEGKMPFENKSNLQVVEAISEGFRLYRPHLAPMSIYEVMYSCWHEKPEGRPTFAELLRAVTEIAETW
The settings on record: at 0.1 µM.

The target in assay [7] is T1, Tyrosine-protein kinase TXK (Homo sapiens). The settings on record: at 1 µM.
The target of assay [8] is Non-receptor tyrosine-protein kinase TYK2 (Homo sapiens) (UniProt P29597). The settings on record: at 0.1 µM.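 Note: each value is a mean of the inhibition readings.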
Sequence of Non-receptor tyrosine-protein kinase TYK2 (Homo sapiens) (P29597 whole entry): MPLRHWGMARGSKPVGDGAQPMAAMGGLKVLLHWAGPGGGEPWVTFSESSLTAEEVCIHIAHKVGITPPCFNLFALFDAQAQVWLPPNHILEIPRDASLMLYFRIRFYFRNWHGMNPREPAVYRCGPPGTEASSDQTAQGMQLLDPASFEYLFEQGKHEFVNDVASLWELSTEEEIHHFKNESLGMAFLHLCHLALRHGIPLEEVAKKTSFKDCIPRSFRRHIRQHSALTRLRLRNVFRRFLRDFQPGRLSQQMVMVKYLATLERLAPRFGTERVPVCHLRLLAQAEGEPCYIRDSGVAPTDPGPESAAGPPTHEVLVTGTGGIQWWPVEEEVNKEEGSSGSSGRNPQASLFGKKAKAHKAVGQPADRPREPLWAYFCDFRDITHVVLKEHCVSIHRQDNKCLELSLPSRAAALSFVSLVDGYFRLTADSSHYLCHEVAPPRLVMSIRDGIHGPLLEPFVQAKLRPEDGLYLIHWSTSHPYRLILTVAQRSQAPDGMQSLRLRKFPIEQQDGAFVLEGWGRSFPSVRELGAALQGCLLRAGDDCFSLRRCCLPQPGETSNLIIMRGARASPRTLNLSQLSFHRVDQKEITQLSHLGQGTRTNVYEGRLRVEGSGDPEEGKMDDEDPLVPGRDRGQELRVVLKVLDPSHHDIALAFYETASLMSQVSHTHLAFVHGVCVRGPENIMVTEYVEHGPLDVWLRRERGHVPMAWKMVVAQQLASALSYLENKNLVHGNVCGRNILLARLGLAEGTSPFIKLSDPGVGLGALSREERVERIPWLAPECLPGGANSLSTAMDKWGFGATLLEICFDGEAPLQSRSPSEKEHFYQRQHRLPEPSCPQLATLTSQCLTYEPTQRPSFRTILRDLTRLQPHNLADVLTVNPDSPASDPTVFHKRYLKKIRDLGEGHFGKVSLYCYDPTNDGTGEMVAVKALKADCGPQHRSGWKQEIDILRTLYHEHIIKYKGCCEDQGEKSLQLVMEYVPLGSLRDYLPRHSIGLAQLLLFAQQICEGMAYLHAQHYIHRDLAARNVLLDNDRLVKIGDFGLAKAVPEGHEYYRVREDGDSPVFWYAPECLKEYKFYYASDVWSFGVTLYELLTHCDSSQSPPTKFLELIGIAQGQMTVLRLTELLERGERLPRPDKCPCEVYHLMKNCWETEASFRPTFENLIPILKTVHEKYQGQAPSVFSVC
The target in assay [9] is T2, Dual specificity protein kinase TTK (Homo sapiens) (UniProt P33981).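 Note: reported figures are mean TTK inhibition at 1 µM.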
T2 sequence (whole entry): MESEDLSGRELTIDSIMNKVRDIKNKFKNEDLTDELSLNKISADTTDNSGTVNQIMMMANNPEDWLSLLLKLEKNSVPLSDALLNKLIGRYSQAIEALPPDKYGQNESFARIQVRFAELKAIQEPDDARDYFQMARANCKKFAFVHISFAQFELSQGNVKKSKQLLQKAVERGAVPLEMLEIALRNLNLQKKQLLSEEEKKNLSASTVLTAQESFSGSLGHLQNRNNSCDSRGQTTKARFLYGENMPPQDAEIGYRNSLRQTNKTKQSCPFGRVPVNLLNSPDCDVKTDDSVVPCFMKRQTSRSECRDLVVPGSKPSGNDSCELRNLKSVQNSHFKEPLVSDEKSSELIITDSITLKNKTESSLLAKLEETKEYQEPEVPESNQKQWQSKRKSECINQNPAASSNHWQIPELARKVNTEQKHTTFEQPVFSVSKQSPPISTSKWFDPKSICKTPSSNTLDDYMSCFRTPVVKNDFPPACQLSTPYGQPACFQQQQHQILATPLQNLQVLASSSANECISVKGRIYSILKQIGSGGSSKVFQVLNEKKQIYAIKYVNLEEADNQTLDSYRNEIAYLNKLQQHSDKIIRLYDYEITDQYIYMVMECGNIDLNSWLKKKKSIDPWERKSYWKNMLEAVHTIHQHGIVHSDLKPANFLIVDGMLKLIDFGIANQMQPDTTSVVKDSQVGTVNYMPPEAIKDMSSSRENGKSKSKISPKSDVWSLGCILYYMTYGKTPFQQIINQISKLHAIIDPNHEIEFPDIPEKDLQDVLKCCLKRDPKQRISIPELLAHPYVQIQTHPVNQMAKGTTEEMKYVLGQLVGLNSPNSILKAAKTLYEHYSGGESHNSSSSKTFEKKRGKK
Particulars: at 1 µM.

Assay [10] deals with T3, Aurora kinase A (Homo sapiens) (UniProt O14965).
T3 sequence (whole entry): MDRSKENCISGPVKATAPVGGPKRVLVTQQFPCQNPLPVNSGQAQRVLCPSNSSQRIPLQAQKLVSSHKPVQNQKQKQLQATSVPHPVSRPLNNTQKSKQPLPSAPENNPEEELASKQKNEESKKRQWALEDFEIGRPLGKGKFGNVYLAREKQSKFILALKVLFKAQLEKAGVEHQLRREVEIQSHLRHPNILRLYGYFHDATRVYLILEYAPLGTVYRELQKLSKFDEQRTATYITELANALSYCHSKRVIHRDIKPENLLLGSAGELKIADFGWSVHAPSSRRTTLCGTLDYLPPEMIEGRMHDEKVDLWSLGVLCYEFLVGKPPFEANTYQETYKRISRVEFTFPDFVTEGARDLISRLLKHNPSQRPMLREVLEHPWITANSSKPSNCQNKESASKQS
Particulars: at 0.1 µM.

For assay [11], the target named is T3, Aurora kinase A (Homo sapiens). The settings on record: at 1 µM.
Assay [12] deals with Aurora kinase B (Homo sapiens) (UniProt Q96GD4). The settings on record: at 0.1 µM.
Sequence of Aurora kinase B (Homo sapiens) (Q96GD4 whole entry): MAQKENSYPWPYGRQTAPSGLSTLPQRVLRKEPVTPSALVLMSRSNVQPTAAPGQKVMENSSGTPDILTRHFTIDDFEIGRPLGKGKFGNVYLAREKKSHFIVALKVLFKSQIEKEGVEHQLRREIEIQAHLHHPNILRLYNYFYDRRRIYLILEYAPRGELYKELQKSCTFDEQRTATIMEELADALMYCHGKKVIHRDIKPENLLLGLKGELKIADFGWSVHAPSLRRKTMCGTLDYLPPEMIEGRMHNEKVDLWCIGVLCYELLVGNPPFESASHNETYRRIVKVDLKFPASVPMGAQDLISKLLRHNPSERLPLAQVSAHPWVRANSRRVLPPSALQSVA
The target is the same in assay [13]. Particulars: at 1 µM.
The target of assay [14] is T4, Aurora kinase C (Homo sapiens) (UniProt Q9UQB9).
T4 sequence (whole entry): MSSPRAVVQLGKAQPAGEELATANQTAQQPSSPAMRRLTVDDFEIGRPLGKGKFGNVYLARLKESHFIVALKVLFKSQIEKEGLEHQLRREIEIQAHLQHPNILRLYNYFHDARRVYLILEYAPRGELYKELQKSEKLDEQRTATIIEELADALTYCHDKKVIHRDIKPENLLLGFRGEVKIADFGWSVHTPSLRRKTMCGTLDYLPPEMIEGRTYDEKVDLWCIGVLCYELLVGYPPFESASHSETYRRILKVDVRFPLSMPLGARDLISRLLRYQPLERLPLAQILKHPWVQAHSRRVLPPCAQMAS
The settings on record: at 0.1 µM.

Assay [15] has as its target T4, Aurora kinase C (Homo sapiens). The settings on record: at 1 µM.
For assay [16], the target named is Serine/threonine-protein kinase 10 (Homo sapiens) (UniProt O94804). Particulars: at 0.1 µM.
For assay [17] the target is unchanged. Particulars: at 1 µM.
In assay [18] the target is T5, Mitogen-activated protein kinase kinase kinase kinase 2 (Homo sapiens) (UniProt Q12851).
T5 sequence (whole entry): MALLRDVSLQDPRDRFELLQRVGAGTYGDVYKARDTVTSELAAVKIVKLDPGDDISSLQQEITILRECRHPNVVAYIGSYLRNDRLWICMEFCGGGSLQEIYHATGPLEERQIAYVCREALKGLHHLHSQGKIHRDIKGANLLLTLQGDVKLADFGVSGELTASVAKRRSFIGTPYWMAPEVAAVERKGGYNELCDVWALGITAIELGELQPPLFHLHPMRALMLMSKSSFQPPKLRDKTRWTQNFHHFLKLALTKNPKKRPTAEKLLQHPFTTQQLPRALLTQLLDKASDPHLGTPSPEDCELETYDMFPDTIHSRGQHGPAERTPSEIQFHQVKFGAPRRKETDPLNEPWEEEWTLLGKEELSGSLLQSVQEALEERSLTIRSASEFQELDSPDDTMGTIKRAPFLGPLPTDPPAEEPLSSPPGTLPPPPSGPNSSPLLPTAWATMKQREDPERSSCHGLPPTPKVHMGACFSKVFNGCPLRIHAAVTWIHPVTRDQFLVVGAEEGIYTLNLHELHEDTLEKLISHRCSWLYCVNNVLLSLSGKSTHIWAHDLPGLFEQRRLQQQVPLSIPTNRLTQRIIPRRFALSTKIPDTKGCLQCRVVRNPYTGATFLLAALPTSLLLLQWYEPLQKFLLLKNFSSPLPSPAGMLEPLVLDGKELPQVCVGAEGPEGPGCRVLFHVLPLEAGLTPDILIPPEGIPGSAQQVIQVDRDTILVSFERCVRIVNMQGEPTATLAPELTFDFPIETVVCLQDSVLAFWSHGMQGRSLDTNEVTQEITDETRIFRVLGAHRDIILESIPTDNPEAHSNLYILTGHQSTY
The settings on record: at 0.1 µM.

Assay [19] addresses T5, Mitogen-activated protein kinase kinase kinase kinase 2 (Homo sapiens). The settings on record: at 1 µM.
Assay [20] has as its target Mitogen-activated protein kinase kinase kinase kinase 4 (Homo sapiens) (UniProt O95819). Particulars: at 0.1 µM.

Sequence of High affinity nerve growth factor receptor (Homo sapiens) (P04629 33-796 limits assumed): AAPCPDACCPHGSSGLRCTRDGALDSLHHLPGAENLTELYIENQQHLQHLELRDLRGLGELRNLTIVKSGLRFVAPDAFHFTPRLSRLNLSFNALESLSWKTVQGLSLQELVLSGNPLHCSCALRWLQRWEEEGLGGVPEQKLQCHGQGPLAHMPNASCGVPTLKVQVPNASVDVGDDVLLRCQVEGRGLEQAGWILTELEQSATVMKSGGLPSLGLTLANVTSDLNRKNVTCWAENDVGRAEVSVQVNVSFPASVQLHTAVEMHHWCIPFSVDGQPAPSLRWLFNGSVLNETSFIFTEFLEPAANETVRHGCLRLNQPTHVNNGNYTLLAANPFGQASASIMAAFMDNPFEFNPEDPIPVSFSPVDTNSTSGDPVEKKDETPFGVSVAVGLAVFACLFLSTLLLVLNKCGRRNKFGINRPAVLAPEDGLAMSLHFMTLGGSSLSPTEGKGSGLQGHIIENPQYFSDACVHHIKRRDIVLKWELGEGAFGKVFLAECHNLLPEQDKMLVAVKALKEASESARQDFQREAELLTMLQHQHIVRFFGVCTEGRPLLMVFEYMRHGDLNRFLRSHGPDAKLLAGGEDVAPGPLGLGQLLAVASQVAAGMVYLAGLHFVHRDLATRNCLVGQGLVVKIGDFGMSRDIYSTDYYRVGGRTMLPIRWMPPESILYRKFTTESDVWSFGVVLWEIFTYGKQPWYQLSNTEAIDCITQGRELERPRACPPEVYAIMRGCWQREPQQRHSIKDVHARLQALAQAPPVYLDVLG
Sequence of BDNF/NT-3 growth factors receptor (Homo sapiens) (Q16620 32-822 limits assumed): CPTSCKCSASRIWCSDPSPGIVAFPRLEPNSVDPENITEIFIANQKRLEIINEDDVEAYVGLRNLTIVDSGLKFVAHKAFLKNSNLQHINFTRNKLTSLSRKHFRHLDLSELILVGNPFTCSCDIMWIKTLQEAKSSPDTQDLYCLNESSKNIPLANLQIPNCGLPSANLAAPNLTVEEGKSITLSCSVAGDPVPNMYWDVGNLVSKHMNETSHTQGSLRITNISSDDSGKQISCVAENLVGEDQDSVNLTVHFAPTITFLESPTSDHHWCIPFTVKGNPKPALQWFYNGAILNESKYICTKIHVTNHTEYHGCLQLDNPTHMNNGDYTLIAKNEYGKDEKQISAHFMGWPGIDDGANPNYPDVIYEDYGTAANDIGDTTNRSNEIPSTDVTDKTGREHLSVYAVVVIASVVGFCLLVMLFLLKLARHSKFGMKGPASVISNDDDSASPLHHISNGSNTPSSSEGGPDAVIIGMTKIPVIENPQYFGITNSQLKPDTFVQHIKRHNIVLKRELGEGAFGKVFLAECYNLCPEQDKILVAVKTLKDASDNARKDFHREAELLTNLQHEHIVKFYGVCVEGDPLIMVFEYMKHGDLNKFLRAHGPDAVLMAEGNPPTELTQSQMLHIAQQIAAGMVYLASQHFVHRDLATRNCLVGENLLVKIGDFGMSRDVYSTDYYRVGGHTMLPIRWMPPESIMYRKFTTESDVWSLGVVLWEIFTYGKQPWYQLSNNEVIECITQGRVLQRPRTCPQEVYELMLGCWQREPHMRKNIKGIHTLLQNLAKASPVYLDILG
Sequence of Mitogen-activated protein kinase kinase kinase kinase 4 (Homo sapiens) (O95819 2-1239 limits assumed): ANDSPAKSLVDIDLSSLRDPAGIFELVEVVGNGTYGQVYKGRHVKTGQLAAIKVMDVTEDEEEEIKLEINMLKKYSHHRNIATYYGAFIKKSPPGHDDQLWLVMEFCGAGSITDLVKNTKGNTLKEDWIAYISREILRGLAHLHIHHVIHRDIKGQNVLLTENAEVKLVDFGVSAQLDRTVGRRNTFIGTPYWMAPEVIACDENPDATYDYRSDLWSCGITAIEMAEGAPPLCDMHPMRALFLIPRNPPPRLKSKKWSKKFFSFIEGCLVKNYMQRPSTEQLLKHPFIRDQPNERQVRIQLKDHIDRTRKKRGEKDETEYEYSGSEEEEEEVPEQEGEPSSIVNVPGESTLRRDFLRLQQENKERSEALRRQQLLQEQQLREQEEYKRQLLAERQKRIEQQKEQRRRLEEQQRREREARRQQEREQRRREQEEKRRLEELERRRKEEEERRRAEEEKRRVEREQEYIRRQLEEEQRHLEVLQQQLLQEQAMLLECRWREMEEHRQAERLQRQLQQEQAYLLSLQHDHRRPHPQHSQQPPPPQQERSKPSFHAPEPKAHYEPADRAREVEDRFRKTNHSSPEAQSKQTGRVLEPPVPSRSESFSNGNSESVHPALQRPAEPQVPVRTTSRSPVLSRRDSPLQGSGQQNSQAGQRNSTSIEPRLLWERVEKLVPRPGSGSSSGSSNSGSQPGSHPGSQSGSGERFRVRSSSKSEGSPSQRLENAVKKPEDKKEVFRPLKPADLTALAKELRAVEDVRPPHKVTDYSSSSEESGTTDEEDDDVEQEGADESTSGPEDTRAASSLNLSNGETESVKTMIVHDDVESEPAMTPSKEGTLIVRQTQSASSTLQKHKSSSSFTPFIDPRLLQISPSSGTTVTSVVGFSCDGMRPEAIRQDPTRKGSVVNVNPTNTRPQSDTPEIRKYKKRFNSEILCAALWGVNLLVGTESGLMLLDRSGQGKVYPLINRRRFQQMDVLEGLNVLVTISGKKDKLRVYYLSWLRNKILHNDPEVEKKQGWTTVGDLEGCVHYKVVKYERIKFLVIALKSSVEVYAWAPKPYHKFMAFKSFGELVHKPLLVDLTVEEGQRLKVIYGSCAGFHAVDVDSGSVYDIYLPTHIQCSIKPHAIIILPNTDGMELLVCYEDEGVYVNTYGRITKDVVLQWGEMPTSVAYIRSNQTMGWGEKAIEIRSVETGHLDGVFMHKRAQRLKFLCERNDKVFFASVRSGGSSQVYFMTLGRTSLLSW

Turning to `Cc1ccc(O)cc1Nc1ccnc2cc(-c3ccccn3)ccc12`, the inhibition worked out at 4.34% in assay [1]; 1.78% in assay [2]; 2.4% in [3]; 3.76% in assay [4]; 4.64% in [5]; 42% in assay [6]. For the same molecule, the inhibition in assay [7] was 82.3%; in assay [8] it was -4.79%; in assay [9], 7.97%; in [10], 2.82%; in assay [11], 17.7%; in assay [12], 9.57%. The inhibition in assay [13] was 43.9%; in [14], 6.76%; in [15], 60.6%; in assay [16], 11.1%; in [17], 47.6%; in assay [18] it was 3.74%. The inhibition in [19] amounted to 26.4%; in [20], 26.7%.
Regarding `CC1=C(C(=O)Nc2cc(Cl)c3[nH]ncc3c2)C(c2ccc(C(F)(F)F)cc2)CC(=O)N1` (stereo not given), the inhibition in assay [1] was found to be 2.71%; in [2], 2.52%; in assay [3], 3.55%; in assay [4], 3.39%; in assay [5] it was 6.01%; in assay [6] it was 2.42%. Also, the inhibition in [7] was 1.68%; in assay [8], -1.59%; in assay [9] it was 5.07%; in assay [10], 3.11%; in assay [11], 16.6%; in [12], 2.95%. Also, the inhibition in assay [13] amounted to 10%; in [14], 0.68%; in [15], 7.15%; in assay [16] it was 6.25%; in assay [17], 7.45%; in assay [18] it was 2%. The inhibition in assay [19] was 3.92%; in assay [20], 2.89%.
On to `CCn1c(-c2nonc2N)nc2c(C#CC(C)(C)O)ncc(OC3CCNCC3)c21`, for which the inhibition in [1] was 3.24%; in assay [2] it was 1.42%; in [3] it was 1.02%; in assay [4] it was 2.31%; in assay [5] it was -0.14%; in assay [6], 6.03%. Moreover, the inhibition came out at 3.86% in [7]; 0.42% in assay [8]; 7.59% in assay [9]; 4.24% in [10]; 0.96% in assay [11]; 2.65% in assay [12]. The inhibition stood at 1.85% in [13]; 1.48% in assay [14]; 3.1% in assay [15]; 3.27% in assay [16]; 11.2% in assay [17]; 2.3% in [18]. Also, the inhibition in assay [19] amounted to 3.12%; in assay [20] it was 2.72%.
In the case of `CCN1CCC(CC(=O)Nc2n[nH]c3nnc(-c4cccc(F)c4F)cc23)CC1`, the inhibition was -2.79% in [1]; 0.47% in [2]; 0.8% in assay [3]; 0.17% in [4]; 0.31% in [5]; -0.72% in assay [6]. The inhibition in assay [7] was 3.03%; in assay [8], 0.26%; in assay [9] it was 1.38%; in assay [10] it was 3.98%; in assay [11] it was 2.34%; in assay [12], 0.22%. Also, the inhibition in assay [13] came to 4.4%; in [14] it was 1.43%; in assay [15], 4.58%; in [16], 3.88%; in assay [17], 4.08%; in assay [18], 0.29%. The inhibition came to 5.3% in [19] and 2.42% in [20].

For orientation: inhibition means the drop in the measured response relative to a control, in per cent.
